Test results as given in PubChem BioAssay (NCATS).
Records with an inconclusive call do not appear. The source made the active and inactive calls. The call rests on the fitted dose curve; in most records, active means well fitted inhibition curve with a large enough effect; inconclusive means small, poorly fitted or top-dose-only effect; inactive means flat fitted curve, though single readings scatter.

Legend:
Assay in all cases: qHTS profiling for inhibitors of Plasmodium falciparum proliferation (AID 504749); further: nearly all actives have a fitted effect of over 60% in size
Details in all cases: P. falciparum in erythrocytes, SYBR Green DNA, 72 h; series mostly up to 28.7 µM
CP265 = test system: CP265
Procedure, shortened: (§1)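 In a 72 h erythrocytic culture (37 C, humidified, 5% CO2) at 2.5% hematocrit and 0.3% starting parasitemia, compounds were tested; SYBR Green I in detergent lysis buffer stained parasite DNA overnight.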

CP266 = test system: CP266
Procedure, shortened: as §1

CP286 = test system: CP286
Procedure, shortened: as §1

CP297 = test system: CP297
Procedure, shortened: as §1

DIV14 = test system: DIV14
Procedure, shortened: as §1

DIV17 = test system: DIV17
Procedure, shortened: as §1

Dd2 = test system: Dd2
Procedure, shortened: as §1

CP260 = test system: CP260
Procedure, shortened: as §1

CP262 = test system: CP262
Procedure, shortened: as §1

CP268 = test system: CP268
Procedure, shortened: as §1

CP269 = test system: CP269
Procedure, shortened: as §1

CP305 = test system: CP305
Procedure, shortened: as §1

CP315 = test system: CP315
Procedure, shortened: as §1

CP325 = test system: CP325
Procedure, shortened: as §1

DFO2036 = test system: DFO2036
Procedure, shortened: as §1

CP291 = test system: CP291
Procedure, shortened: as §1

CP329 = test system: CP329
Procedure, shortened: as §1

DIV30 = test system: DIV30
Procedure, shortened: as §1

CP335 = test system: CP335
Procedure, shortened: as §1

CP256 = test system: CP256
Procedure, shortened: as §1

Measured: Potency
Potency means the concentration at half of the fitted maximal effect.

OC(CCN1CCCCC1)(c1ccccc1)c1ccccc1
active: CP265 8.91 µM | CP286 11.2 µM | CP297 6.01 µM | DIV14 4.26 µM | DIV17 6.75 µM | Dd2 10 µM
inactive: CP266

CCOc1ccc(Cc2nccc3cc(OCC)c(OCC)cc23)cc1OCC
not listed: CP291 | CP329 | DIV30 | CP335 | CP256
inactive: all other assays above

CC/C(=C(/CC)c1ccc(O)cc1)c1ccc(O)cc1
not listed: DIV14 | CP260 | CP262 | CP335 | CP256
inactive: all other assays above

CCCOC(C(=O)OC1CCN(C)CC1)(c1ccccc1)c1ccccc1
inactive: CP262 | CP266 | CP297 | CP315 | CP329 | DFO2036
active: DIV14 7.57 µM | DIV17 7.57 µM | Dd2 12.6 µM

COc1ccc(CN2CCN(C(c3ccc(F)cc3)c3ccc(F)cc3)CC2)c(OC)c1OC
active: CP260 7.94 µM | CP265 11.2 µM | CP269 15.1 µM | CP286 7.08 µM | CP325 16.9 µM | CP335 6.01 µM | DIV14 12 µM | DIV17 12 µM | DIV30 16.9 µM | Dd2 7.94 µM

CN1CCN(CCCN2c3ccccc3Sc3ccc(S(=O)(=O)N(C)C)cc32)CC1
active: CP265 3.55 µM | DIV14 4.55 µM | DIV30 7.21 µM | Dd2 3.55 µM
inactive: CP262 | CP266 | CP315 | CP329

CCCCc1nc(Cl)c(CO)n1Cc1ccc(-c2ccccc2-c2nn[nH]n2)cc1
inactive: CP262 | CP268 | CP297
active: DIV14 8.49 µM

Oc1c(I)cc(Cl)c2cccnc12
active: CP256 2.51 µM
not listed: CP265 | DIV14 | CP260 | CP262 | DFO2036 | CP291
inactive: all other assays above

CC(C)=CCC1C(=O)N(c2ccccc2)N(c2ccccc2)C1=O
inactive: CP265 | CP266 | CP268 | CP315

CNCCC=C1c2ccccc2CCc2ccccc21
inactive: CP268 | CP315
active: CP265 7.94 µM | DIV14 2.13 µM | DIV17 3.79 µM | Dd2 8.91 µM

Oc1c(I)cc(I)c2cccnc12
inactive: DIV14

C[C@@H]1CN(CCCn2c3ccccc3c3ccccc32)C[C@H](C)N1
active: CP260 11.2 µM | CP265 7.94 µM | CP286 12.6 µM | DFO2036 14.1 µM | DIV14 2.39 µM | DIV17 4.78 µM | DIV30 9.53 µM | Dd2 6.31 µM
inactive: CP266 | CP315

Oc1ccc(O)cc1
inactive: CP268 | CP291 | DIV17
active: CP335 2.39 µM

Clc1ccc2c(c1)CCc1cccnc1C2=C1CCNCC1
inactive: CP256 | DFO2036
active: CP286 10 µM | DIV14 7.57 µM | DIV17 9.53 µM | DIV30 16.9 µM | Dd2 4.47 µM

CCCCCCCCCCOCC(O)CN (configuration not stated)
active: DIV14 10.7 µM | Dd2 12.6 µM
inactive: CP260 | CP262 | CP266 | CP269 | CP315 | CP329 | DFO2036

c1ccc(-c2ccc(C(c3ccccc3)n3ccnc3)cc2)cc1 (configuration not stated)
active: CP297 6.75 µM | CP315 16.9 µM | DIV14 9.53 µM | DIV17 10.7 µM | DIV30 12 µM | Dd2 7.94 µM
inactive: CP262

CCN(CC)CCOc1ccc(C(O)(Cc2ccc(Cl)cc2)c2ccc(C)cc2)cc1 (configuration not stated)
active: CP260 11.2 µM | CP268 19 µM | CP269 15.1 µM | CP286 10 µM | CP291 13.5 µM | CP297 16.9 µM | CP335 12 µM | DIV14 9.53 µM | DIV17 15.1 µM | Dd2 10 µM

CN(C)CC/C=C1\c2ccccc2Sc2ccc(Cl)cc21
active: CP260 8.91 µM | CP286 11.2 µM | DIV14 7.57 µM | DIV17 3.38 µM | Dd2 8.91 µM
inactive: CP262 | CP266 | CP268 | CP297 | CP305 | CP315 | CP329
